Experimental findings from PubChem BioAssay (Tox21) are described below.

A number with no mark means an inactive call. Records with an inconclusive call do not appear. Entries that show only a call come without a potency. Activity calls are given as the source filed them. Unless noted, calls follow the shape of the dose curve; as a rule, active = well fitted curve in the direction sought with a large enough effect in the repeat runs; inconclusive = weak or mixed curves; inactive = no such curve, though single readings can be large; an effect the other way counts as inactive or inconclusive.

Androgen receptor (Homo sapiens), sequence (P10275 whole entry, looked up): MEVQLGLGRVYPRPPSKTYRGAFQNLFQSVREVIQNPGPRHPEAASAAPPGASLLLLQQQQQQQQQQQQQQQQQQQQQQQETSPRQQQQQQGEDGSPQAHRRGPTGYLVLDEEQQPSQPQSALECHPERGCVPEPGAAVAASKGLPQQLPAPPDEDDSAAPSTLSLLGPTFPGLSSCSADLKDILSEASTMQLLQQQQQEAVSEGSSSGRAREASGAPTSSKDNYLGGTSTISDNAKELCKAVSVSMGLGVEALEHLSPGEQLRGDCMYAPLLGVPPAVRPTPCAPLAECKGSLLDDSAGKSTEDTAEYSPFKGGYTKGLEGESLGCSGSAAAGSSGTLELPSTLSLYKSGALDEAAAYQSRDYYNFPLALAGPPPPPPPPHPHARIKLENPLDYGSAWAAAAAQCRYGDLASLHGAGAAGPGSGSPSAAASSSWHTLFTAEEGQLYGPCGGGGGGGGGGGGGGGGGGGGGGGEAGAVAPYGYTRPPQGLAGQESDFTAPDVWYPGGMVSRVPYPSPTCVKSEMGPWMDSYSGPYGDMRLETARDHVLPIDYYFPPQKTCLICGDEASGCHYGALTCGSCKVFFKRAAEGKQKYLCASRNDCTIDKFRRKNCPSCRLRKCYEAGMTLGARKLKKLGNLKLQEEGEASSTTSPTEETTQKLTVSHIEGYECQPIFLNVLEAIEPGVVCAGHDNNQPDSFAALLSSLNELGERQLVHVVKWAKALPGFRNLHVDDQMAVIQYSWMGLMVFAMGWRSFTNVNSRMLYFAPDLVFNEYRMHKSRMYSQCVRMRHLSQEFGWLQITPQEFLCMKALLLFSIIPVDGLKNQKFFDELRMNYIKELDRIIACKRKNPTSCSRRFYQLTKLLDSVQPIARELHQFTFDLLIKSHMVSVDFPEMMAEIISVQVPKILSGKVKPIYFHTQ

Tested on in the first experiment: not listed separately
As to the kind of experiment: qHTS assay to identify small molecule agonists of the estrogen receptor beta (ER-beta) signaling pathway - cell viability counter screen (AID 1259380). Also: nearly all actives have a fitted effect of over 30% in size. Also: potency is read from the fitted curve at half-maximal effect. To be noted: ER-beta-bla HEK293T viability, CellTiter-Glo luminescence, 16 h; series mostly up to 92.4 µM. In short, it runs like this:
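Steps: plate ER-beta-UAS-bla HEK293T cells, rest 6 hr; add compounds in DMSO; incubate 16 hr at 37C, 5% CO2; add FRET substrate 2 hr; add CellTiter-Glo, wait 30 min at room temperature; read luminescence.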
Take `CC(C)c1ccccc1`: the Potency result is “inactive”.

As for `CC(C)CCCCCCc1ccc(OCCOCCO)cc1`, the Potency result is “inactive”.

Turning to `Cc1ccsc1C(=CCCN1CCC[C@@H](C(=O)O)C1)c1sccc1C`, the Potency entry was “inactive”.

Regarding `Cc1ncc(CO)c(CN)c1O`, the Potency result is “inactive”.

In the case of `CC(CNC1CCCCC1)OC(=O)c1ccccc1` (stereo not drawn), the Potency result is “inactive”.

In the case of `COc1ccc(S(=O)(=O)Nc2nnc(CC(C)C)s2)cc1`, the Potency result is “inactive”.

Turning to `CO[C@@]1(NC(=O)CSCC#N)C(=O)N2C(C(=O)O)=C(CSc3nnnn3C)CS[C@@H]21`, the Potency entry is “inactive”.

On to `C[C@@H]1CN(c2c(F)c(F)c3c(=O)c(C(=O)O)cn(C4CC4)c3c2F)C[C@H](C)N1`, for which the activity change, negative = cytotoxicity is -0.431% [at 19 µM].

With `CC(=O)N(CC(O)CN(C(C)=O)c1c(I)c(C(=O)NCC(O)CO)c(I)c(C(=O)NCC(O)CO)c1I)c1c(I)c(C(=O)NCC(O)CO)c(I)c(C(=O)NCC(O)CO)c1I` (stereo not drawn), the Potency result is “inactive”.

In the case of `C[C@@H](N)C(=O)O`, the Potency entry is “inactive”.

With `Cc1c(C(=O)NCCO)[n+](=O)c2ccccc2n1[O-]`, the Potency entry was “inactive”.

For the molecule `C=Cc1ccccc1`, the Potency entry was “inactive”.

For `CCN(CC)CCNC(=O)COc1ccc(Cl)cc1`, the Potency result was “inactive”.

For `CC(=O)OC(C)OC(C)=O`, the Potency result is “inactive”.

With `CN(C)Cc1ccccc1`, the Potency result was “inactive”.

Take `O=c1oc2c(O)c(O)cc3c(=O)oc4c(O)c(O)cc1c4c23`: the activity change, negative = cytotoxicity was 7.11% [at 19 µM].

Take `O=c1[nH]c(=O)n([C@H]2C[C@H](O)[C@@H](CO)O2)cc1C(F)(F)F`: the Potency result is “inactive”.

On to `CC1=C2[C@H](/C=C(\C)C(=O)O)CC[C@@H](C)[C@H]2CC1`, for which the Potency was 25.2 µM (active).

In the case of `Nc1cccc(S(=O)(=O)O)c1`, the Potency entry is “inactive”.

In the case of `N#CSCC(=O)O`, the Potency result was “inactive”.

In the case of `CC(=O)O[C@H]1CC[C@@]2(C)C(=CC[C@@H]3[C@@H]2CC[C@]2(C)C(C(C)=O)=CC[C@@H]32)C1`, the Potency result was “inactive”.

For the molecule `CCCC(CCC)(C(=O)OCC)C(=O)OCC`, the Potency result is “inactive”.

With `COC(C)CCO` (stereo not drawn), the Potency result is “inactive”.

In the case of `O=Cc1ccc(O)c(O)c1O`, the Potency entry was “inactive”.

`CN1CCN(N)CC1`: the Potency entry was “inactive”.

A further experiment has as its target Androgen receptor (Homo sapiens) (UniProt P10275). The experiment in a line: qHTS assay to identify small molecule agonists of the androgen receptor (AR) signaling pathway in the presence of an antagonist (AID 1259381; calls by dose curve; also: nearly all actives have a fitted effect of over 15% in size). To be noted: MDA-kb2 MMTV-luciferase, AR agonist + nilutamide, 16 h; series mostly up to 42.5 µM. In short, it runs like this: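 Reporter-gene luminescence from MDA-kb2 cells exposed 16hr at 37C (0% CO2) to 15-point compound titrations with 3.0uM final nilutamide as AR antagonist.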
(In general: In qHTS, concentration-response curves come from the screen itself.)
For `CC(C)c1ccccc1`, the Potency result is “inactive”.

As to `CC(C)CCCCCCc1ccc(OCCOCCO)cc1`, the Potency entry was “inactive”.

On to `Cc1ccsc1C(=CCCN1CCC[C@@H](C(=O)O)C1)c1sccc1C`, for which the Potency result is “inactive”.

Regarding `Cc1ncc(CO)c(CN)c1O`, the Potency entry was “inactive”.

`Cn1cnc2c(F)c(Nc3ccc(Br)cc3Cl)c(C(=O)NOCCO)cc21`: the Potency result is “inactive”.

In the case of `C[C@@H]1CN(c2c(F)c(F)c3c(=O)c(C(=O)O)cn(C4CC4)c3c2F)C[C@H](C)N1`, the Potency entry was “inactive”.

On to `CC(C)(C)c1cccc(O)c1`, for which the Potency result was “inactive”.

Regarding `C[C@@H](N)C(=O)O`, the Potency result was “inactive”.

`Cc1c(C(=O)NCCO)[n+](=O)c2ccccc2n1[O-]`: the Potency result is “inactive”.

Take `CC(=O)OC(C)OC(C)=O`: the Potency entry was “inactive”.

On to `CN(C)Cc1ccccc1`, for which the Potency result was “inactive”.

Regarding `Cc1cc(S(=O)(=O)O)c(N)cc1Cl`, the Potency entry was “inactive”.

Regarding `CC1=C2[C@H](/C=C(\C)C(=O)O)CC[C@@H](C)[C@H]2CC1`, the Potency result is “inactive”.

For the molecule `N#CSCC(=O)O`, the Potency result is “inactive”.

For `CC(=O)O[C@H]1CC[C@@]2(C)C(=CC[C@@H]3[C@@H]2CC[C@]2(C)C(C(C)=O)=CC[C@@H]32)C1`, the Potency entry is “inactive”.

Consider `CCCC(CCC)(C(=O)OCC)C(=O)OCC`, for which the Potency entry was “inactive”.

Turning to `CC(Oc1c(Cl)cccc1Cl)C1=NCCN1` (stereo not drawn), the Potency entry is “inactive”.

For `CC1=C(CC(=O)O)c2cc(F)ccc2/C1=C\c1ccc(S(C)(=O)=O)cc1`, the Potency result is “inactive”.

As to `OCCN(CCO)c1ccccc1`, the Potency result is “inactive”.

Regarding `COC(C)CCO` (stereo not drawn), the Potency entry was “inactive”.

Turning to `COC(=O)C(C)O` (stereo not drawn), the Potency entry was “inactive”.

For the molecule `O=Cc1ccc(O)c(O)c1O`, the Potency result is “inactive”.

For the molecule `CN1CCN(N)CC1`, the Potency result is “inactive”.

As for `CN1CCN(C2=Nc3cc(F)ccc3Cc3ccccc32)CC1`, the Potency result was “inactive”.

Regarding `CC1(O)CSC(C)(O)CS1` (stereo not drawn), the Potency entry is “inactive”.

Tested on in the next experiment: not listed separately
As to the kind of experiment: qHTS assay to identify small molecule antagonists of the estrogen receptor beta (ER-beta) signaling pathway - cell viability counter screen (AID 1259382). Also: nearly all actives have a fitted effect of over 55% in size. To be noted: ER-beta-UAS-bla HEK293T viability, CellTiter-Glo luminescence, 16 h; series mostly up to 92.4 µM. The procedure, abridged: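 Viability is scored by CellTiter-Glo luminescence (30 min, room temperature) in ER-beta-UAS-bla HEK293T wells already read for reporter fluorescence. Compound exposure lasts 16 hr at 37C alongside 1nM 17-beta-estradiol in charcoal-stripped serum medium.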
Take `CC(C)CCCCCCc1ccc(OCCOCCO)cc1`: the molecule was classed as inactive.

As for `Cc1ccsc1C(=CCCN1CCC[C@@H](C(=O)O)C1)c1sccc1C`, the result was inactive.

`CC(CNC1CCCCC1)OC(=O)c1ccccc1` (stereo not drawn): the result was inactive.

On to `Cn1cnc2c(F)c(Nc3ccc(Br)cc3Cl)c(C(=O)NOCCO)cc21`, for which the result was inactive.

Turning to `CO[C@@]1(NC(=O)CSCC#N)C(=O)N2C(C(=O)O)=C(CSc3nnnn3C)CS[C@@H]21`, the result was inactive.

Turning to `C[C@@H]1CN(c2c(F)c(F)c3c(=O)c(C(=O)O)cn(C4CC4)c3c2F)C[C@H](C)N1`, the activity change, negative = cytotoxicity was 0.873% [at 19 µM].

Take `CC(=O)N(CC(O)CN(C(C)=O)c1c(I)c(C(=O)NCC(O)CO)c(I)c(C(=O)NCC(O)CO)c1I)c1c(I)c(C(=O)NCC(O)CO)c(I)c(C(=O)NCC(O)CO)c1I` (stereo not drawn): the call was inactive.

Take `CC(C)(C)c1cccc(O)c1`: the molecule was classed as inactive.

Take `C[C@@H](N)C(=O)O`: the result was inactive.

As for `CCC(=O)O[C@]1(C(=O)SCF)[C@H](C)C[C@H]2[C@@H]3C[C@H](F)C4=CC(=O)C=C[C@]4(C)[C@@]3(F)[C@@H](O)C[C@@]21C`, the molecule was called inactive.

For the molecule `Cc1c(C(=O)NCCO)[n+](=O)c2ccccc2n1[O-]`, the molecule was called inactive.

Take `CCN(CC)CCNC(=O)COc1ccc(Cl)cc1`: the molecule was called inactive.

As for `CC(=O)OC(C)OC(C)=O`, the call was inactive.

With `CN(C)Cc1ccccc1`, the molecule was called inactive.

As for `O=c1oc2c(O)c(O)cc3c(=O)oc4c(O)c(O)cc1c4c23`, the activity change, negative = cytotoxicity was -1.21% [at 19 µM].

As for `O=c1[nH]c(=O)n([C@H]2C[C@H](O)[C@@H](CO)O2)cc1C(F)(F)F`, the call was inactive.

On to `FC(F)(F)C(F)(F)C(F)(F)C(F)(F)C(F)(F)C(F)(F)C(F)(F)C(F)(F)Br`, for which the molecule was called inactive.

As to `N#CSCC(=O)O`, the outcome was inactive.

Turning to `CC(=O)O[C@H]1CC[C@@]2(C)C(=CC[C@@H]3[C@@H]2CC[C@]2(C)C(C(C)=O)=CC[C@@H]32)C1`, the outcome was inactive.

Take `CCCC(CCC)(C(=O)OCC)C(=O)OCC`: the molecule was called inactive.

Consider `CC(Oc1c(Cl)cccc1Cl)C1=NCCN1` (stereo not drawn), for which the call was inactive.

As to `CC1=C(CC(=O)O)c2cc(F)ccc2/C1=C\c1ccc(S(C)(=O)=O)cc1`, the outcome was inactive.

Take `OCCN(CCO)c1ccccc1`: the outcome was inactive.

Turning to `CCN(CC)CC1CCCCN1CC(=O)N1c2ccccc2C(=O)Nc2cccnc21` (stereo not drawn), the molecule was classed as inactive.

`COC(C)CCO` (stereo not drawn): the molecule was called inactive.

With `COC(=O)C(C)O` (stereo not drawn), the outcome was inactive.

`CN1CCN(N)CC1`: the result was inactive.

As to `CC1(O)CSC(C)(O)CS1` (stereo not drawn), the outcome was inactive.
